Assay [1] concerns the target T1, Ephrin type-A receptor 3 (Homo sapiens) (UniProt P29320).
T1 sequence (whole entry): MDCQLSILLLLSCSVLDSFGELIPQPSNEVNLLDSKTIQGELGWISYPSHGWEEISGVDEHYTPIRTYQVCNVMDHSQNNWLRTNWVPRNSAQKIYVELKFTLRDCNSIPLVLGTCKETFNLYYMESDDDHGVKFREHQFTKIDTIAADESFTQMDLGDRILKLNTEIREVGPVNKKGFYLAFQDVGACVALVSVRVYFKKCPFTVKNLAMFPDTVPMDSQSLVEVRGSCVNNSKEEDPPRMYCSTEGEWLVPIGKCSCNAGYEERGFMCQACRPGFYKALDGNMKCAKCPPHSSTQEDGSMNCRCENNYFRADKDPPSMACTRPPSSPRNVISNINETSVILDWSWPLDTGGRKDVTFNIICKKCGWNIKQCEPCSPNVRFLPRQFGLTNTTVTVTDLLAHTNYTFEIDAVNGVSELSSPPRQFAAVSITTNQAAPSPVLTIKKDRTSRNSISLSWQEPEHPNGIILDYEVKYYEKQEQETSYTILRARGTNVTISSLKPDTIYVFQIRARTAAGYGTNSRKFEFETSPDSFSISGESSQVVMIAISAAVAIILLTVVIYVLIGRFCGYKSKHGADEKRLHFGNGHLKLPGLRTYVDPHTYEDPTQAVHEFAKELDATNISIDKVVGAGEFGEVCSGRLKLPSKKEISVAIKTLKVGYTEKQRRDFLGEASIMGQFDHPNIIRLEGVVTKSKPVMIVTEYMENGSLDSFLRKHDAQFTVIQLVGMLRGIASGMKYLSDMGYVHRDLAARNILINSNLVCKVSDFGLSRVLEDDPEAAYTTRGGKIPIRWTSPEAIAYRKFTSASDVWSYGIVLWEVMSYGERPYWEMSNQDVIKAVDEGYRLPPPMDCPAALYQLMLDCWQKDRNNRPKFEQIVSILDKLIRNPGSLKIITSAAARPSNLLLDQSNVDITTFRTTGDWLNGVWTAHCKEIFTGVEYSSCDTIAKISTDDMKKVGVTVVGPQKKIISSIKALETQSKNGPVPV
To be noted: at 10 µM.

Assay [2] concerns the target Ephrin type-A receptor 4 (Homo sapiens) (UniProt P54764). To be noted: at 1 µM.
For assay [3] the target is unchanged. The conditions noted are these: at 10 µM.
In assay [4] the target is Ephrin type-A receptor 5 (Homo sapiens) (UniProt P54756). The conditions noted are these: at 1 µM.
Ephrin type-A receptor 5 (Homo sapiens), sequence (P54756 whole entry): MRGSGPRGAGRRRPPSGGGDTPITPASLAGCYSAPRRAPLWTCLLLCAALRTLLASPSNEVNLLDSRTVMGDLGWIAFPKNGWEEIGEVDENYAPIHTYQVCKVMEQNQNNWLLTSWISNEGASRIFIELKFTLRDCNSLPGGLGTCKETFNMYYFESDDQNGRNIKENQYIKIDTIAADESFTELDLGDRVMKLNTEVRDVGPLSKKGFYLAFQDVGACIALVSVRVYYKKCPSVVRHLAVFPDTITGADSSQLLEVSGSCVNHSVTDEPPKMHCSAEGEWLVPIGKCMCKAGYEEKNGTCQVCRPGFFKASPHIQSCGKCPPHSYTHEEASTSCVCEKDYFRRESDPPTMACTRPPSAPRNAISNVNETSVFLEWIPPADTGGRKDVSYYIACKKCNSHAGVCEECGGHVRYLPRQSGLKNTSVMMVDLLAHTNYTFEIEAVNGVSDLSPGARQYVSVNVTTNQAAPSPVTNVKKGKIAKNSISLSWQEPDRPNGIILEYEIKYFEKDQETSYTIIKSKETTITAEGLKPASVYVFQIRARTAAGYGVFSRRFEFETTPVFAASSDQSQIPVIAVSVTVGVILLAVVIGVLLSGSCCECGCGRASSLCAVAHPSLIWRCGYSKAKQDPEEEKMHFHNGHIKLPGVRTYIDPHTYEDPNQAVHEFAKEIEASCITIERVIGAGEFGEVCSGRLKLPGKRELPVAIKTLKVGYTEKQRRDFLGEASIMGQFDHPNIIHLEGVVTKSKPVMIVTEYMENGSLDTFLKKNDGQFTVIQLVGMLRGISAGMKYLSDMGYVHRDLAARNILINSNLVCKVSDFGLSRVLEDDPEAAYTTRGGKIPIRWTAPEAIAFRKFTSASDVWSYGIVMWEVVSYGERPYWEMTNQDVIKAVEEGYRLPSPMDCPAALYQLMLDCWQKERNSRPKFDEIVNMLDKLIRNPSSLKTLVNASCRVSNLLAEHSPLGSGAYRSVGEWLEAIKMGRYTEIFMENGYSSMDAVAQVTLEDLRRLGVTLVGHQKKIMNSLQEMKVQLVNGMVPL
For assay [5] the target is unchanged. To be noted: at 10 µM.
The target of assay [6] is Ephrin type-A receptor 7 (Homo sapiens) (UniProt Q15375). To be noted: at 1 µM.
Ephrin type-A receptor 7 (Homo sapiens), sequence (Q15375 28-998 limits assumed): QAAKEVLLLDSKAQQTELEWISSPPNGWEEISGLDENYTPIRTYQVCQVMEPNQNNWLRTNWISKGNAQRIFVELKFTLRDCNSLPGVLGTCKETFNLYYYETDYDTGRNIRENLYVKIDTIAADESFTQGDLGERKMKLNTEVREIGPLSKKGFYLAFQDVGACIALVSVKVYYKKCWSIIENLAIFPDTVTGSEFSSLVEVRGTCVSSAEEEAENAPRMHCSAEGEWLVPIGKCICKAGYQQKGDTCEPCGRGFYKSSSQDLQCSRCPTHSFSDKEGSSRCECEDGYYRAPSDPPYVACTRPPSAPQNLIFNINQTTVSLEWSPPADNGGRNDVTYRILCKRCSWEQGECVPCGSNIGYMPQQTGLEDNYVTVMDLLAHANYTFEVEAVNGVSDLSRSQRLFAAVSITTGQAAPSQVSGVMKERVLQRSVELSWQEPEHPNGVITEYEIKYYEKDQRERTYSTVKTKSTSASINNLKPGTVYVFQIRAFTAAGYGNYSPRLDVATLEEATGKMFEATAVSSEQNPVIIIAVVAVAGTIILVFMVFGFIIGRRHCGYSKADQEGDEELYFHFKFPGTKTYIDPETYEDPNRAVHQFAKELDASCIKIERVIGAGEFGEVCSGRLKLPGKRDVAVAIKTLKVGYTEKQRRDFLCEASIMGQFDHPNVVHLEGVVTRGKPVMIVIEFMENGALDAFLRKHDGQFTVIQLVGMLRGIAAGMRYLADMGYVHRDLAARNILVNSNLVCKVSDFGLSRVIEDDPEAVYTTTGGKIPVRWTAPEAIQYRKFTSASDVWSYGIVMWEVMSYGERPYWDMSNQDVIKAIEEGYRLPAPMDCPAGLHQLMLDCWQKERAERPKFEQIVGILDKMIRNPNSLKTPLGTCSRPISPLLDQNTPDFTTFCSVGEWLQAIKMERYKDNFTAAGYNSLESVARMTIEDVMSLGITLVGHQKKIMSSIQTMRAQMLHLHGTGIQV
Assay [7] shares this target. The conditions noted are these: at 10 µM.
The target in assay [8] is T2, Ephrin type-A receptor 8 (Homo sapiens) (UniProt P29322).
T2 sequence (whole entry): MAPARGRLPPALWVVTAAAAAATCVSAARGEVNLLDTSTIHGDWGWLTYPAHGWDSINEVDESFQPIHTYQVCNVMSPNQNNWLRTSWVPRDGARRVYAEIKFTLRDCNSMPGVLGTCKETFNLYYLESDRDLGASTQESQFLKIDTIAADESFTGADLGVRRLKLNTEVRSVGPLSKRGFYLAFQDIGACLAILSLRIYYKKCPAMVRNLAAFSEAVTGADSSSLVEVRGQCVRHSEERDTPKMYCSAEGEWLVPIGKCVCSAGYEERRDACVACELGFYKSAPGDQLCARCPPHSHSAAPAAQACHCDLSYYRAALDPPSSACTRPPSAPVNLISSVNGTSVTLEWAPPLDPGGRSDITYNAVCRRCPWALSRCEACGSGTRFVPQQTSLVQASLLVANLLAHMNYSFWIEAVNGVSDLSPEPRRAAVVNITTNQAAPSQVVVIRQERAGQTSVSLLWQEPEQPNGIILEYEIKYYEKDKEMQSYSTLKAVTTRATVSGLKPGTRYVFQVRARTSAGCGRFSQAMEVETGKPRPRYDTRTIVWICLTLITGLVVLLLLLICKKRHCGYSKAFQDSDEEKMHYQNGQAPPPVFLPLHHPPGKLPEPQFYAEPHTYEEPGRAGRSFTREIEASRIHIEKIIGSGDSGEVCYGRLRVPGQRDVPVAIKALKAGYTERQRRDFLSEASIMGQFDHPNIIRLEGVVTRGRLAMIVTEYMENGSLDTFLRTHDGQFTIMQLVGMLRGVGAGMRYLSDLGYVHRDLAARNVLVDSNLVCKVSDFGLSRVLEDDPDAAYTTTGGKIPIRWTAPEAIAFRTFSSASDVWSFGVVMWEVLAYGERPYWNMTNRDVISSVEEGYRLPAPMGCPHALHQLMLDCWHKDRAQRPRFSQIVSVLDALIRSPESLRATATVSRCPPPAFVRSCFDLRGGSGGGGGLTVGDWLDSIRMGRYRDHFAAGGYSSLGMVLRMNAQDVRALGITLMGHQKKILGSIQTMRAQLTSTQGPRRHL
The conditions noted are these: at 1 µM.

In assay [9] the target is T2, Ephrin type-A receptor 8 (Homo sapiens). To be noted: at 10 µM.
Assay [10] concerns the target T3, Ephrin type-B receptor 1 (Homo sapiens) (UniProt P54762).
T3 sequence (whole entry): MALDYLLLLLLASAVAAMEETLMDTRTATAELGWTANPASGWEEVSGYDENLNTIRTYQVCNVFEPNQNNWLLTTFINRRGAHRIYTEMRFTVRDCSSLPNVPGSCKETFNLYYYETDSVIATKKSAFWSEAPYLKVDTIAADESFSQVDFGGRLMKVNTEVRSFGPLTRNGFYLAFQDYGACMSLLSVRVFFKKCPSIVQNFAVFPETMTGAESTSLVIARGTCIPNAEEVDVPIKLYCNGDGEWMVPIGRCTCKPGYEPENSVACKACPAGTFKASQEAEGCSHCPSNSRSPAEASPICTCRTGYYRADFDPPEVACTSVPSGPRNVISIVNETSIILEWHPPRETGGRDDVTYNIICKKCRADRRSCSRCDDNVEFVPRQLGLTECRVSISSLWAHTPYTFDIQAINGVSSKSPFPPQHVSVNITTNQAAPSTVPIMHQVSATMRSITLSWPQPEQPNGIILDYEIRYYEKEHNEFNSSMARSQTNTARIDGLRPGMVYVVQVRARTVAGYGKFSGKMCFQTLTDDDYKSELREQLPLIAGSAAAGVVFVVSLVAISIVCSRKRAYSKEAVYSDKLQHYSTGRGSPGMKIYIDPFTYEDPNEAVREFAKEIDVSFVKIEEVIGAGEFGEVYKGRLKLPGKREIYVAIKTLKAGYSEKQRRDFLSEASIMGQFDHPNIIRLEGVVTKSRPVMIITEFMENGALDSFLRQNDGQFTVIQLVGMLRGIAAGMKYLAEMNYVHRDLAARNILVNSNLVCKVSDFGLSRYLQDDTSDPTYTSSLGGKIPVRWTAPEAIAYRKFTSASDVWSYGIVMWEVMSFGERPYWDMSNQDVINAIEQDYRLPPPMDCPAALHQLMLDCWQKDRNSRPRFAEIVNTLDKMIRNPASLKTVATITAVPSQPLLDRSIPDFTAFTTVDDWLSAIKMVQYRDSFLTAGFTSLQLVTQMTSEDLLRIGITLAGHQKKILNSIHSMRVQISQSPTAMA
The conditions noted are these: at 1 µM.

Ephrin type-A receptor 4 (Homo sapiens), sequence (P54764 whole entry): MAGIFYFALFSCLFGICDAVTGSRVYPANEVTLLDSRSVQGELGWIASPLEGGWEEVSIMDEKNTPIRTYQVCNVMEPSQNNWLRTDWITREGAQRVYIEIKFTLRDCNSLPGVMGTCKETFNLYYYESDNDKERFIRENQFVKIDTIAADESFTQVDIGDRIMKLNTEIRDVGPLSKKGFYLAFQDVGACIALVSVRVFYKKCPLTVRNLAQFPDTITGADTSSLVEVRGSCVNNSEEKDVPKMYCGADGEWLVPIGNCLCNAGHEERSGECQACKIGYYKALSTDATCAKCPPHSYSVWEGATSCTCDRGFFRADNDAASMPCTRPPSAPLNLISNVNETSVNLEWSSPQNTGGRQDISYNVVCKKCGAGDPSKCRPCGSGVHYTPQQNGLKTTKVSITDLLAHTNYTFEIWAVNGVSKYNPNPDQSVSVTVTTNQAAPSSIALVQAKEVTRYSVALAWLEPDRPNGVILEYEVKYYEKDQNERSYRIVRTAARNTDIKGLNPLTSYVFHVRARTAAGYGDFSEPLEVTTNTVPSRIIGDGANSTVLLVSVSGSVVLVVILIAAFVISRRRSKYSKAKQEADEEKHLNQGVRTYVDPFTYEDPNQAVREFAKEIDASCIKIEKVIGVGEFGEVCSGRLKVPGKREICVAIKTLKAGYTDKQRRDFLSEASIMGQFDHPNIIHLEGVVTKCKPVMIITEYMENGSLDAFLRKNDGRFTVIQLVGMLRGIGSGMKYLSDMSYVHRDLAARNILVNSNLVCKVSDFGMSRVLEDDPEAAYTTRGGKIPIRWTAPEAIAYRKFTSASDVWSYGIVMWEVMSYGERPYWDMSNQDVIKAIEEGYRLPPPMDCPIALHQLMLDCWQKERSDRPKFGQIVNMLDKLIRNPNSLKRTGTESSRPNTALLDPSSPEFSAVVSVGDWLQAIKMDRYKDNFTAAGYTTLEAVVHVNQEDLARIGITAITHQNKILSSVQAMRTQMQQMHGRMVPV

What is called residual activity is the signal under treatment as a percentage of the control signal. Take `NC(=O)c1ccc2[nH]c(-c3ccc(Oc4ccc(Cl)cc4)cc3)nc2c1`: the residual activity in assay [1] came out at 111%; in assay [2] it was 112%; in assay [3] it was 104%; in [4] it was 114%; in assay [5], 103%; in assay [6], 94%. Further, the residual activity came out at 81% in assay [7], 94% in [8], 96% in assay [9] and 95% in assay [10].

For the origin of these results see ChEMBL document CHEMBL2218924, “A broad activity screen in support of a chemogenomic map for kinase signalling research and drug discovery” (Biochem J, 2013).
